Results taken from PubChem BioAssay (NCI).
About 83,000 compounds went through this panel and 20% of them were active in at least one assay; those are over-represented in the sample as a whole.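 Method: cells in 96-well plates; compound added at one concentration; 48 h incubation; percent growth measured; values under 10 scored active.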 The source made the active and inactive calls.

Experiments:
Experiment in all cases: NCI-60 one-dose screen, 48 h (100 = growth as untreated, 0 = no growth, -100 = all killed)
Details in all cases: 10 µM unless noted
SK-MEL-2 melanoma = system: SK-MEL-2 melanoma
EKVX NSCLC = system: EKVX NSCLC
UO-31 renal = system: UO-31 renal
TK-10 renal = system: TK-10 renal
ACHN renal = system: ACHN renal
CAKI-1 renal = system: CAKI-1 renal
A498 renal = system: A498 renal
CCRF-CEM leukemia = system: CCRF-CEM leukemia
MOLT-4 leukemia = system: MOLT-4 leukemia
SN12C renal = system: SN12C renal

Measured: growth

Cc1ccccc1NC(=O)Oc1ccc(Cl)cc1C(=O)c1ccccc1
inactive: SK-MEL-2 melanoma 92.6% | EKVX NSCLC 96.8% | UO-31 renal 49.1% | TK-10 renal 113% | ACHN renal 88.1% | CAKI-1 renal 91.7% | A498 renal 107% | CCRF-CEM leukemia 96.5% | MOLT-4 leukemia 86.3%

O=C(O)CSCC(=O)Nc1cc(C(F)(F)F)ccc1Cl
inactive: SK-MEL-2 melanoma 111% | EKVX NSCLC 105% | UO-31 renal 84.4% | TK-10 renal 110% | CAKI-1 renal 89.4% | A498 renal 139% | CCRF-CEM leukemia 101% | MOLT-4 leukemia 109%

O=C(O)c1ccc(OCc2ccccc2)cc1
inactive: SK-MEL-2 melanoma 101% | EKVX NSCLC 110% | UO-31 renal 89.6% | TK-10 renal 96.7% | ACHN renal 94.3% | CAKI-1 renal 92.7% | MOLT-4 leukemia 98%

O=[N+]([O-])c1ccc(-c2nc(N(CCO)CCO)c3ccccc3n2)o1
inactive: CCRF-CEM leukemia 21.1% | MOLT-4 leukemia 12.5%
active: SK-MEL-2 melanoma -62.7% | EKVX NSCLC -32.4% | SN12C renal 4.44% | TK-10 renal -14.1% | CAKI-1 renal -28.2% | A498 renal -77.1%

CCOC(=O)c1cc(Cl)c(O)c(Cl)c1
inactive: SK-MEL-2 melanoma 106% | EKVX NSCLC 109% | SN12C renal 107% | TK-10 renal 108% | CAKI-1 renal 109% | A498 renal 104% | CCRF-CEM leukemia 90.8% | MOLT-4 leukemia 89.6%

CCOc1ccc(C(=O)O)cc1
inactive: SK-MEL-2 melanoma 109% | EKVX NSCLC 99.6% | UO-31 renal 102% | TK-10 renal 99.6% | ACHN renal 109% | CAKI-1 renal 97.9% | A498 renal 84.7% | CCRF-CEM leukemia 105% | MOLT-4 leukemia 116%

CCNCC(C)(C)O
inactive: SK-MEL-2 melanoma 107% | EKVX NSCLC 99.6% | SN12C renal 101% | TK-10 renal 108% | CAKI-1 renal 99.1% | CCRF-CEM leukemia 106% | MOLT-4 leukemia 99.2%

CCC(=O)C1C(=O)c2ccccc2C1=O
inactive: SK-MEL-2 melanoma 102% | EKVX NSCLC 82.6% | UO-31 renal 68.8% | TK-10 renal 114% | ACHN renal 115% | A498 renal 114% | CCRF-CEM leukemia 107% | MOLT-4 leukemia 136%

C/C=C/C1OCC(CC)C(CCC)O1 (configuration not stated)
inactive: SK-MEL-2 melanoma 102% | EKVX NSCLC 105% | UO-31 renal 81.1% | TK-10 renal 101% | ACHN renal 110% | CAKI-1 renal 99.9% | A498 renal 91.7% | CCRF-CEM leukemia 85.4% | MOLT-4 leukemia 94%

COc1ccc2c(Cl)cc(NC(=O)Nc3c(C)cccc3C)nc2c1
inactive: SK-MEL-2 melanoma 106% | SN12C renal 82.6% | UO-31 renal 14.4% | TK-10 renal 35% | ACHN renal 41.9% | CAKI-1 renal 11.1% | A498 renal 36.1% | CCRF-CEM leukemia 86.5% | MOLT-4 leukemia 81.6%

Cc1ccccc1CC(N)C(=O)O (configuration not stated)
inactive: SK-MEL-2 melanoma 109% | SN12C renal 105% | UO-31 renal 91.7% | TK-10 renal 115% | ACHN renal 100% | CAKI-1 renal 96.6% | A498 renal 109% | CCRF-CEM leukemia 110% | MOLT-4 leukemia 109%

C=CC(C)C(C)(C)O (configuration not stated)
inactive: SK-MEL-2 melanoma 100% | EKVX NSCLC 105% | UO-31 renal 87.2% | TK-10 renal 104% | ACHN renal 106% | CAKI-1 renal 94.5% | A498 renal 91.4% | MOLT-4 leukemia 95.2%

C=CCC(O)C=C (configuration not stated)
inactive: SK-MEL-2 melanoma 106% | SN12C renal 101% | UO-31 renal 83.1% | TK-10 renal 96.2% | ACHN renal 100% | CAKI-1 renal 97.4% | A498 renal 88.7% | CCRF-CEM leukemia 94.1% | MOLT-4 leukemia 91.4%

Cc1ccc(NCN2C(=O)c3ccccc3C2=O)c(C)n1
inactive: SK-MEL-2 melanoma 124% | EKVX NSCLC 106% | UO-31 renal 87.3% | TK-10 renal 119% | ACHN renal 117% | CAKI-1 renal 105% | A498 renal 88.7% | MOLT-4 leukemia 104%

Cc1cc2nc(C)c(C)nc2cc1C
inactive: SK-MEL-2 melanoma 113% | EKVX NSCLC 98.4% | UO-31 renal 78.2% | TK-10 renal 118% | ACHN renal 90.7% | CAKI-1 renal 81.8% | A498 renal 114% | CCRF-CEM leukemia 102% | MOLT-4 leukemia 106%

COc1ccc2c(c1)Nc1ccccc1S2
inactive: SK-MEL-2 melanoma 112% | EKVX NSCLC 105% | UO-31 renal 93% | TK-10 renal 107% | ACHN renal 114% | CCRF-CEM leukemia 104% | MOLT-4 leukemia 106%

O=C(Oc1ccccc1Cl)c1ccc(Cl)cc1Cl
inactive: SK-MEL-2 melanoma 109% | EKVX NSCLC 94.4% | SN12C renal 98.3% | TK-10 renal 103% | CAKI-1 renal 99.8% | A498 renal 94.2% | CCRF-CEM leukemia 99.9% | MOLT-4 leukemia 110%

CC1(C)OC(=O)CC1=O
inactive: SK-MEL-2 melanoma 90.9% | EKVX NSCLC 96.8% | UO-31 renal 92.9% | TK-10 renal 87% | ACHN renal 101% | CAKI-1 renal 90.4% | A498 renal 88.9% | CCRF-CEM leukemia 89.3% | MOLT-4 leukemia 85.1%

CC(C)C(=O)OCCOc1ccc(C(C)(C)C)cc1
inactive: SK-MEL-2 melanoma 92.3% | EKVX NSCLC 103% | UO-31 renal 89.6% | TK-10 renal 93.7% | ACHN renal 101% | A498 renal 94.2% | CCRF-CEM leukemia 98.6% | MOLT-4 leukemia 114%

Nc1ncc([N+](=O)[O-])cn1
inactive: SK-MEL-2 melanoma 93.1% | EKVX NSCLC 105% | TK-10 renal 94.5% | ACHN renal 109% | A498 renal 87.8% | CCRF-CEM leukemia 98.4% | MOLT-4 leukemia 105%

COCC(N)=O
inactive: SK-MEL-2 melanoma 95.9% | EKVX NSCLC 109% | UO-31 renal 85.2% | TK-10 renal 102% | ACHN renal 102% | A498 renal 96.6% | MOLT-4 leukemia 98.5%

Cn1/c(=N\N=C\c2ccccc2OCCO)sc2ccccc21
inactive: SK-MEL-2 melanoma 104% | SN12C renal 102% | UO-31 renal 57.2% | TK-10 renal 109% | ACHN renal 92.5% | CAKI-1 renal 88.9% | A498 renal 103% | CCRF-CEM leukemia 93.3% | MOLT-4 leukemia 62.7%

O=S(=O)(O)c1ccc(O)c(C2CCCCC2)c1
inactive: SK-MEL-2 melanoma 102% | SN12C renal 105% | UO-31 renal 91% | TK-10 renal 95% | ACHN renal 105% | CAKI-1 renal 94.4% | A498 renal 66.3% | CCRF-CEM leukemia 110% | MOLT-4 leukemia 99.9%

CCOc1ccc2c(c1)c(C)cc(C)[n+]2CC
inactive: SK-MEL-2 melanoma 97.9% | SN12C renal 64.6% | UO-31 renal 65.9% | TK-10 renal 97% | ACHN renal 94.1% | CAKI-1 renal 86.2% | A498 renal 88.9% | CCRF-CEM leukemia 71.2% | MOLT-4 leukemia 64.6%

CCCCCCCCCCCCCCCCCC(=O)NCCNC(=O)CCCCCCCCCCCCCCCCC
inactive: SK-MEL-2 melanoma 90.2% | SN12C renal 97.2% | UO-31 renal 49% | TK-10 renal 106% | ACHN renal 86.2% | CAKI-1 renal 83.3% | A498 renal 101% | CCRF-CEM leukemia 61.9% | MOLT-4 leukemia 67.2%

C=CC1=NC(C)(C)CC(C)O1 (configuration not stated)
inactive: SK-MEL-2 melanoma 112% | SN12C renal 99.2% | UO-31 renal 111% | TK-10 renal 106% | ACHN renal 101% | CAKI-1 renal 114% | A498 renal 98.3% | CCRF-CEM leukemia 95.7% | MOLT-4 leukemia 98.5%

ClCC(Cl)C1CCC(Cl)C(Cl)C1 (configuration not stated)
inactive: SK-MEL-2 melanoma 110% | SN12C renal 104% | UO-31 renal 86.3% | TK-10 renal 100% | ACHN renal 99.3% | CAKI-1 renal 97.2% | A498 renal 85.5% | CCRF-CEM leukemia 97.5% | MOLT-4 leukemia 105%

O=S(=O)(c1ccc(NC(=S)NCc2cccnc2)cc1)N1CCCCC1
inactive: SK-MEL-2 melanoma 41.6% | SN12C renal 36.1% | UO-31 renal 70.7% | TK-10 renal 112% | ACHN renal 86.9% | CAKI-1 renal 29.1% | A498 renal 97.3% | CCRF-CEM leukemia 29% | MOLT-4 leukemia 47.3%

OC(CBr)CCBr (configuration not stated)
inactive: SK-MEL-2 melanoma 124% | SN12C renal 96.8% | UO-31 renal 103% | TK-10 renal 131% | ACHN renal 100% | CAKI-1 renal 92.4% | A498 renal 97.5% | CCRF-CEM leukemia 88.2% | MOLT-4 leukemia 104%

CCCCCCCCCCC(=O)CCCCCCCCCC
inactive: SK-MEL-2 melanoma 111% | SN12C renal 102% | UO-31 renal 85.8% | TK-10 renal 98.8% | ACHN renal 96.7% | CAKI-1 renal 95% | A498 renal 107% | CCRF-CEM leukemia 90% | MOLT-4 leukemia 92%

Cc1onc(-c2ccccc2Cl)c1C(=O)Cl
inactive: SK-MEL-2 melanoma 113% | SN12C renal 95.7% | UO-31 renal 91.2% | TK-10 renal 110% | ACHN renal 96.2% | CAKI-1 renal 93.5% | A498 renal 95.9% | CCRF-CEM leukemia 90.9% | MOLT-4 leukemia 114%

Cc1ccc(C(C)C)c(OCC(=O)O)c1
inactive: SK-MEL-2 melanoma 118% | SN12C renal 100% | UO-31 renal 97% | TK-10 renal 107% | ACHN renal 112% | CAKI-1 renal 110% | A498 renal 73.6% | CCRF-CEM leukemia 96.8% | MOLT-4 leukemia 111%

CC(=O)NC(CCc1ccc(Cl)c(Cl)c1)c1cccc(O)c(=O)c1 (configuration not stated)
inactive: SK-MEL-2 melanoma 17.8% | SN12C renal 12.4% | TK-10 renal 25.8% | ACHN renal 17.5% | A498 renal 36%
active: UO-31 renal -20.9% | CAKI-1 renal -0.0278% | CCRF-CEM leukemia 4.93% | MOLT-4 leukemia 4.68%

O=[N+]([O-])c1c(O)c(CNCCCO)cc(CNCCCO)c1O
inactive: SK-MEL-2 melanoma 87.9% | SN12C renal 104% | UO-31 renal 63.7% | TK-10 renal 111% | ACHN renal 93.9% | CAKI-1 renal 100% | A498 renal 130% | CCRF-CEM leukemia 119% | MOLT-4 leukemia 73.2%

CC(=O)C1C(=O)C(=O)N(c2ccc(Cl)c(Cl)c2)C1=O (configuration not stated)
inactive: SK-MEL-2 melanoma 111% | SN12C renal 97.4% | UO-31 renal 95.2% | TK-10 renal 107% | ACHN renal 97.8% | CAKI-1 renal 93.4% | A498 renal 118% | CCRF-CEM leukemia 115% | MOLT-4 leukemia 91.5%
